Biological target: Voltage-gated potassium channel subunit beta-2 (Rattus norvegicus) (UniProt P62483)
Test: inhibitors of rat Kvbeta2 reductase activity – biochemical, NADPH fluorescence, primary screen (AID 622);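 also: slope of raw intensity against log time taken from 70 to 1610 s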
Conditions: recombinant KvBeta, 4-cyanobenzaldehyde reduction, at 10 µM, hits give high values;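 active = fluorescence slope higher than the sample average by over 3 SD (cut at about -0.22 in these data, passing the limit was not always enough); inactive = the rest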

Sequence of Voltage-gated potassium channel subunit beta-2 (Rattus norvegicus) (P62483 whole entry, looked up): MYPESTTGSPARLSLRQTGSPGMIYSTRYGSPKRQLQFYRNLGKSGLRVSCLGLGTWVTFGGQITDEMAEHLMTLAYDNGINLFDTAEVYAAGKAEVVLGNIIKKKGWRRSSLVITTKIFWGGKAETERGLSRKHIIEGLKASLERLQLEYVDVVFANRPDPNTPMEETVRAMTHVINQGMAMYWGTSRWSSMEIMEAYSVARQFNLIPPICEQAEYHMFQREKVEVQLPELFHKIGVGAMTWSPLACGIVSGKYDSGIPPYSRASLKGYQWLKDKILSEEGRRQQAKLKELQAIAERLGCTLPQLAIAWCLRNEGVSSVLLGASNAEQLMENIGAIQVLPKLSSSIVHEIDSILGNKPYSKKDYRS

Fluorescence slope, inactive:
CN1Cc2c(N)cccc2C(c2ccccc2)C1 (centres undefined) -0.505, Cc1cn([C@H]2C=C[C@@H](CO)O2)c(=O)[nH]c1=O -0.461, COC(=O)c1ccc(N2C(=O)CC(N3CCN(C(=O)c4ccco4)CC3)C2=O)cc1 (centres undefined) -0.527, C[C@H]1C[C@H]2[C@@H]3CCC4=CC(=O)C=C[C@]4(C)[C@@]3(Cl)[C@@H](O)C[C@]2(C)[C@@]1(O)C(=O)CO -0.496, CCCC1O[C@@H]2C[C@H]3[C@@H]4CCC5=CC(=O)C=C[C@]5(C)[C@H]4[C@@H](O)C[C@]3(C)[C@]2(C(=O)CO)O1 (some centres undefined) -0.423, CNCCC(Oc1ccc(C(F)(F)F)cc1)c1ccccc1 (centres undefined) -0.447, Clc1ccc(Cn2c(CN3CCCC3)nc3ccccc32)cc1 -0.551, CC(C)NCC(O)COc1ccc(CC(N)=O)cc1 (centres undefined) -0.47, CC(C)C[C@H]1C(=O)N2CCC[C@H]2[C@]2(O)O[C@](NC(=O)[C@@H]3C=C4c5cccc6[nH]c(Br)c(c56)CC4N(C)C3)(C(C)C)C(=O)N12 (some centres undefined) -0.523, CCOC(=O)c1cc2c(=O)n3cccc(C)c3nc2n(CCc2ccccc2)c1=N -0.42, CC(=O)OCC1=C(C(=O)O)N2C(=O)[C@@H](NC(=O)Cc3cccs3)[C@H]2SC1 -0.429, Cc1cccc(Nc2ccccc2C(=O)O)c1C -0.511, CC(COc1ccccc1)N(CCCl)Cc1ccccc1 (centres undefined) -0.458, Cc1cc(C)nc(NS(=O)(=O)c2ccc(N)cc2)n1 -0.51

Source: PubChem BioAssay
